Eight compounds from PubChem BioAssay (NCI) can be followed below.

The panel holds about 83,000 compounds, 20% with a hit somewhere; the sample as a whole holds those more often.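 Values shown are percent growth following 48 h exposure of cells in 96-well plates to a single concentration of compound; below 10 was considered active.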 Values without a mark were called inactive. Active and inactive are the calls of the source.

Some test systems named below: HCT-15 colon; HT29 colon; SNB-75 CNS; SNB-19 CNS; U251 CNS; PC-3 prostate; SK-MEL-5 melanoma; UACC-62 melanoma; LOX IMVI melanoma; SK-MEL-28 melanoma; SK-MEL-2 melanoma; EKVX NSCLC; UO-31 renal; TK-10 renal; ACHN renal; CAKI-1 renal; A498 renal; CCRF-CEM leukemia; MOLT-4 leukemia; SN12C renal.
Holding throughout (experiment): NCI-60 one-dose screen, 48 h (100 = growth as untreated, 0 = no growth, -100 = all killed)
Holding throughout (conditions): 10 µM unless noted

In the case of `O=C(Oc1ccc2c(c1)sc1nc(-c3ccccc3)[nH]c(=O)c12)C(F)(F)F`, the growth was 22.2% in the assay on HCT-15 colon; 75.6% in the assay on HT29 colon; 10.7% with SNB-75 CNS; 45.6% in the assay on SNB-19 CNS; 28.9% in the assay on U251 CNS; 43.1% with PC-3 prostate. For the same compound, the growth in the assay with SK-MEL-5 melanoma was 11.6%; in the assay with UACC-62 melanoma, 11.3%; with LOX IMVI melanoma, 18.8%; in the assay with SK-MEL-28 melanoma, 36%; in the assay on SK-MEL-2 melanoma it was 26.6%; in the assay on EKVX NSCLC, 58.8%. Moreover, the growth in the assay on UO-31 renal is 26.1%; in the assay on TK-10 renal, 61.7%; in the assay on ACHN renal it was 29%; with CAKI-1 renal it was 19.3%; in the assay with A498 renal, 23.6%; with CCRF-CEM leukemia, 21.9%. The growth in the assay on MOLT-4 leukemia was 13.5%.

For the compound `COc1cc2c(cc1-c1c(C)noc1C)ncc1nc(CN3CCOCC3)n([C@H](C)COC(F)F)c12`, the growth with HCT-15 colon was 23%; with HT29 colon, 12.1%; with SNB-75 CNS it was 3.11% (active); in the assay on SNB-19 CNS it was 45.1%; with U251 CNS, 61.3%; in the assay on PC-3 prostate it was 32.3%. The growth in the assay on SK-MEL-5 melanoma is 19.8%; in the assay on LOX IMVI melanoma, 12.1%; in the assay on SK-MEL-28 melanoma it was 59.3%; in the assay with SK-MEL-2 melanoma, 36.7%; in the assay on EKVX NSCLC, 49.6%; with SN12C renal, 56.7%. The growth is 14.1% in the assay on UO-31 renal; 2.77% (active) in the assay on TK-10 renal; 36.1% with ACHN renal; 35.1% in the assay with CAKI-1 renal; -7% (active) in the assay on A498 renal; 44% in the assay with CCRF-CEM leukemia. The growth with MOLT-4 leukemia was 59.5%.

For the compound `Cc1cc(Cl)nc(N2CCN(CCNc3ccnc4cc(Cl)ccc34)CC2)n1`, the growth with HCT-15 colon is 22.4%; in the assay on HT29 colon, 10.5%; with SNB-75 CNS, 87.5%; with SNB-19 CNS, 79.9%; in the assay with U251 CNS it was 55.3%; in the assay on PC-3 prostate, 43.1%. The growth is -45.2% (active) with SK-MEL-5 melanoma; -14.6% (active) in the assay on LOX IMVI melanoma; 47.7% with SK-MEL-28 melanoma; 61.1% with SK-MEL-2 melanoma; 44.8% with EKVX NSCLC; 71.2% in the assay on SN12C renal. The growth is 32.4% with UO-31 renal; 48.2% in the assay with TK-10 renal; 58.2% in the assay with ACHN renal; 44.6% in the assay on CAKI-1 renal; 42.4% in the assay with A498 renal; 63.1% in the assay with CCRF-CEM leukemia. For the same compound, the growth with MOLT-4 leukemia was 32.6%.

For the compound `O=C(NCCN1CCOCC1)OCc1ccc2c(Cl)cc(Cl)c(O)c2n1`, the growth was 19.5% with HCT-15 colon; 108% with HT29 colon; 71.2% in the assay with SNB-75 CNS; 59% in the assay with SNB-19 CNS; 44.6% with U251 CNS; 60% in the assay with PC-3 prostate. Besides, the growth is 53.8% in the assay with SK-MEL-5 melanoma; 59.7% with UACC-62 melanoma; 51% with LOX IMVI melanoma; 71.6% in the assay on SK-MEL-28 melanoma; 78.1% with SK-MEL-2 melanoma; 89.6% in the assay on EKVX NSCLC. The growth is 25.5% in the assay with UO-31 renal; 96.4% in the assay with TK-10 renal; 37.3% in the assay on ACHN renal; 47.1% in the assay with CAKI-1 renal; 106% with A498 renal; 48.3% with CCRF-CEM leukemia. In the assay on MOLT-4 leukemia, the growth is 57.9%.

Take `O=C(NCCNC(c1ccccc1)C(NCCNC(=O)c1ccccc1)c1ccccc1)c1ccccc1` (stereo unspecified): the growth in the assay with HCT-15 colon is 18.8%; with HT29 colon it was 36.7%; with SNB-75 CNS it was 117%; in the assay with SNB-19 CNS, 88%; with U251 CNS, 74.7%; in the assay on PC-3 prostate, 70.4%. Moreover, the growth is 95.7% in the assay on SK-MEL-5 melanoma; 75.6% in the assay on LOX IMVI melanoma; 103% with SK-MEL-28 melanoma; 45.9% with SK-MEL-2 melanoma; 123% in the assay on EKVX NSCLC; 97.7% in the assay with SN12C renal. For the same compound, the growth in the assay on UO-31 renal was 80.3%; with TK-10 renal, 97.5%; in the assay with ACHN renal, 7.15% (active); in the assay on CAKI-1 renal, 61.6%; in the assay with A498 renal, 112%; in the assay on CCRF-CEM leukemia, 97.1%. The growth with MOLT-4 leukemia was 72.2%.

Turning to `COCCn1cc(-c2csc(-c3c[nH]c4ccccc34)n2)c2cccnc21`, the growth was 25.8% in the assay on HCT-15 colon; 11.6% in the assay with HT29 colon; 20.5% in the assay on SNB-75 CNS; 35.5% in the assay with U251 CNS; 29.6% with PC-3 prostate; 8.9% (active) in the assay on SK-MEL-5 melanoma. For the same compound, the growth was 54.8% in the assay with UACC-62 melanoma; 34.1% in the assay with LOX IMVI melanoma; 64.4% with SK-MEL-28 melanoma; 18.3% in the assay on SK-MEL-2 melanoma; 31.8% in the assay with EKVX NSCLC; 64.3% in the assay on SN12C renal. In addition, the growth in the assay with UO-31 renal was 44%; in the assay with TK-10 renal, 34.9%; with ACHN renal it was 49.6%; with CAKI-1 renal, 56.2%; in the assay on A498 renal, 17.7%; with CCRF-CEM leukemia, 36.7%. Also, the growth in the assay on MOLT-4 leukemia was 25.7%.

For the compound `CCOC(=O)CC1CSC(N/N=C/c2ccc(F)c(Br)c2)=N1` (stereo unspecified), the growth with HCT-15 colon is 101%; in the assay on HT29 colon it was 84.8%; with SNB-75 CNS, 109%; in the assay with U251 CNS, 94.7%; in the assay with PC-3 prostate, 103%; in the assay with SK-MEL-5 melanoma it was 101%. Besides, the growth is 103% with UACC-62 melanoma; 101% in the assay on LOX IMVI melanoma; 107% in the assay with SK-MEL-28 melanoma; 104% with SK-MEL-2 melanoma; 104% with EKVX NSCLC; 114% in the assay on SN12C renal. The growth is 82.9% in the assay on UO-31 renal; 102% in the assay with TK-10 renal; 106% in the assay on ACHN renal; 95.5% in the assay on CAKI-1 renal; 95.7% in the assay with A498 renal; 90% in the assay with CCRF-CEM leukemia. For the same compound, the growth with MOLT-4 leukemia is 88.5%.

Regarding `COc1ccccc1/C=C/C(=O)Nc1ccc(F)cc1`, the growth is 98.4% with HCT-15 colon; 89.1% in the assay with HT29 colon; 77.9% in the assay with SNB-75 CNS; 99.8% in the assay on SNB-19 CNS; 108% in the assay on U251 CNS; 95.7% with PC-3 prostate. Also, the growth with SK-MEL-5 melanoma was 95.1%; in the assay on LOX IMVI melanoma, 100%; in the assay on SK-MEL-28 melanoma it was 108%; in the assay with SK-MEL-2 melanoma, 99.1%; in the assay with EKVX NSCLC, 73.2%; in the assay with SN12C renal it was 111%. Also, the growth is 87.6% in the assay with UO-31 renal; 128% in the assay on TK-10 renal; 101% in the assay on ACHN renal; 90.7% in the assay on CAKI-1 renal; 97.6% with CCRF-CEM leukemia; 88.1% in the assay with MOLT-4 leukemia.
